{
  "source": "PubChem BioAssay AID1159580",
  "about": "(chemical genetic matrix, 2015)",
  "assay": "chemical genetic growth profiling, strain panel (AID 1159580);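 further: tested at 20 µM; growth read once vehicle control cultures reached saturation at 30 °C; 1 = growth at the plate median or of vehicle wells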",
  "conditions": "S. cerevisiae deletion strains, growth OD",
  "key": {"[1]": {"conditions": "locus YAL013W, strain DEP1, stronger effect = lower value"}, "[2]": {"conditions": "locus YBR229C, strain ROT2, stronger effect = lower value"}, "[3]": {"conditions": "locus YDL101C, strain DUN1, stronger effect = lower value"}, "[4]": {"conditions": "locus YDR150W, strain NUM1, stronger effect = lower value"}, "[5]": {"conditions": "locus YEL061C, strain CIN8, stronger effect = lower value"}, "[6]": {"conditions": "locus YGR078C, strain PAC10, stronger effect = lower value"}, "[7]": {"conditions": "locus YHR030C, strain SLT2, stronger effect = lower value"}, "[8]": {"conditions": "locus YHR087W, strain rtc3, stronger effect = lower value"}, "[9]": {"conditions": "locus YJR043C, strain POL32, stronger effect = lower value"}, "[10]": {"conditions": "locus YJR075W, strain HOC1, stronger effect = lower value"}, "[11]": {"conditions": "locus YLR039C, strain RIC1, stronger effect = lower value"}, "[12]": {"conditions": "locus YLR058C, strain SHM2 (second series), stronger effect = lower value"}, "[13]": {"conditions": "locus YLR085C, strain ARP6, stronger effect = lower value"}, "[14]": {"conditions": "locus YLR262C, strain YPT6, stronger effect = lower value"}, "[15]": {"conditions": "locus YML094W, strain GIM5, stronger effect = lower value"}, "[16]": {"conditions": "locus YMR219W, strain ESC1, stronger effect = lower value"}, "[17]": {"conditions": "locus YMR263W, strain SAP30, stronger effect = lower value"}, "[18]": {"conditions": "locus YNL153C, strain GIM3, stronger effect = lower value"}, "[19]": {"conditions": "locus YNL298W, strain CLA4 (second series), stronger effect = lower value"}, "[20]": {"conditions": "locus YNL322C, strain KRE1, stronger effect = lower value"}, "[21]": {"conditions": "locus YNR030W, strain Alg12, stronger effect = lower value"}, "[22]": {"conditions": "locus YOL006C, strain TOP1, stronger effect = lower value"}, "[23]": {"conditions": "locus YPL055C, strain LGE1, stronger effect = lower value"}, "[24]": {"conditions": "locus YPL241C, strain CIN2, stronger effect = lower value"}, "[25]": {"conditions": "locus YPR135W, strain CTF4, stronger effect = lower value"}},
  "note": "The campaign covered roughly 5,500 compounds. About 2,000 (36%) were called active. Not shown: some 18% with an inconclusive outcome. This is one part of the list. A number with no mark means an inactive call. No stated cut-off is given here; in the data, active means normalized growth mostly below about 0.91 (no sharp cut-off); inconclusive means no clear call, values can overlap the other calls; inactive means mostly above about 0.92.",
  "data": [
    {"smiles": "O=[N+]([O-])c1ccc(Oc2cccc3cccnc23)cc1", "values": [
      {"measurement": "normalized growth", "setting": "[1]", "result": 1.01},
      {"measurement": "normalized growth", "setting": "[2]", "result": 1},
      {"measurement": "normalized growth", "setting": "[3]", "result": 0.942},
      {"measurement": "normalized growth", "setting": "locus YDL134C, strain PPH21, stronger effect = lower value", "result": 0.993},
      {"measurement": "normalized growth", "setting": "[4]", "result": 1},
      {"measurement": "normalized growth", "setting": "[5]", "result": 0.98},
      {"measurement": "normalized growth", "setting": "[6]", "result": 0.991},
      {"measurement": "normalized growth", "setting": "[7]", "result": 0.736},
      {"measurement": "normalized growth", "setting": "[8]", "result": 1},
      {"measurement": "normalized growth", "setting": "[9]", "result": 0.98},
      {"measurement": "normalized growth", "setting": "[10]", "result": 1.02},
      {"measurement": "normalized growth", "setting": "[11]", "result": 0.805},
      {"measurement": "normalized growth", "setting": "[12]", "result": 1},
      {"measurement": "normalized growth", "setting": "[13]", "result": 0.959},
      {"measurement": "normalized growth", "setting": "[14]", "result": "0.799 (active)"},
      {"measurement": "normalized growth", "setting": "[15]", "result": 0.991},
      {"measurement": "normalized growth", "setting": "[16]", "result": 0.993},
      {"measurement": "normalized growth", "setting": "[17]", "result": 1},
      {"measurement": "normalized growth", "setting": "locus YMR307W, strain GAS1, stronger effect = lower value", "result": 0.719},
      {"measurement": "normalized growth", "setting": "[18]", "result": "0.848 (active)"},
      {"measurement": "normalized growth", "setting": "[19]", "result": 0.892},
      {"measurement": "normalized growth", "setting": "[20]", "result": 1},
      {"measurement": "normalized growth", "setting": "[21]", "result": 0.994},
      {"measurement": "normalized growth", "setting": "[22]", "result": 0.872},
      {"measurement": "normalized growth", "setting": "[23]", "result": 0.919},
      {"measurement": "normalized growth", "setting": "[24]", "result": "0.854 (active)"},
      {"measurement": "normalized growth", "setting": "[25]", "result": 0.754}
    ]},
    {"smiles": "O=[N+]([O-])c1ccc(OCCCOc2ccc([N+](=O)[O-])cc2)cc1", "values": [
      {"measurement": "normalized growth", "setting": "[1]", "result": 1},
      {"measurement": "normalized growth", "setting": "[2]", "result": 0.978},
      {"measurement": "normalized growth", "setting": "[3]", "result": 0.98},
      {"measurement": "normalized growth", "setting": "[4]", "result": 0.988},
      {"measurement": "normalized growth", "setting": "[5]", "result": 0.979},
      {"measurement": "normalized growth", "setting": "[6]", "result": 0.991},
      {"measurement": "normalized growth", "setting": "locus YGR229C, strain SMI1, stronger effect = lower value", "result": 0.995},
      {"measurement": "normalized growth", "setting": "[7]", "result": 0.91},
      {"measurement": "normalized growth", "setting": "[8]", "result": 0.973},
      {"measurement": "normalized growth", "setting": "[9]", "result": 1.01},
      {"measurement": "normalized growth", "setting": "[10]", "result": 0.971},
      {"measurement": "normalized growth", "setting": "locus YKL190W, strain CNB1, stronger effect = lower value", "result": 1},
      {"measurement": "normalized growth", "setting": "[11]", "result": 0.966},
      {"measurement": "normalized growth", "setting": "[12]", "result": 0.975},
      {"measurement": "normalized growth", "setting": "[13]", "result": 0.993},
      {"measurement": "normalized growth", "setting": "[14]", "result": 0.969},
      {"measurement": "normalized growth", "setting": "[15]", "result": 0.934},
      {"measurement": "normalized growth", "setting": "[16]", "result": 0.983},
      {"measurement": "normalized growth", "setting": "[17]", "result": 1.01},
      {"measurement": "normalized growth", "setting": "locus YNL128W, strain TEP1, stronger effect = lower value", "result": 0.996},
      {"measurement": "normalized growth", "setting": "[18]", "result": 0.995},
      {"measurement": "normalized growth", "setting": "[19]", "result": 0.961},
      {"measurement": "normalized growth", "setting": "[20]", "result": 0.99},
      {"measurement": "normalized growth", "setting": "[21]", "result": 0.979},
      {"measurement": "normalized growth", "setting": "[22]", "result": 0.97},
      {"measurement": "normalized growth", "setting": "[23]", "result": 1.02},
      {"measurement": "normalized growth", "setting": "[24]", "result": 0.953},
      {"measurement": "normalized growth", "setting": "[25]", "result": 0.932}
    ]}
  ]
}
